Each structure is given as a SMILES string. The panel holds about 83,000 compounds, 20% with a hit somewhere; the sample as a whole holds those more often.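 48-hour exposure, single concentration, 96-well plates; percent growth endpoint where 0 means no net growth. Active: below 10.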 Values without a mark were called inactive. Active and inactive are the calls of the source.

Some test systems named below: HCT-15 colon; HT29 colon; SNB-75 CNS; SNB-19 CNS; U251 CNS; PC-3 prostate; SK-MEL-5 melanoma; UACC-62 melanoma; LOX IMVI melanoma; SK-MEL-28 melanoma; SK-MEL-2 melanoma; EKVX NSCLC; SN12C renal; UO-31 renal; TK-10 renal; ACHN renal; CAKI-1 renal; A498 renal; CCRF-CEM leukemia; MOLT-4 leukemia.
Test in all cases: NCI-60 one-dose screen, 48 h (100 = growth as untreated, 0 = no growth, -100 = all killed)
What all share (settings): 10 µM unless noted

As to `Nc1nc2c([nH]1)c1[nH]c3ccccc3c1c1[nH]c3ccccc3c21`, the growth in the assay with HCT-15 colon was 51%; with HT29 colon, 3.16% (active); in the assay on SNB-75 CNS, 44.5%; with SNB-19 CNS, 62.4%; in the assay on U251 CNS, -6.57% (active); with PC-3 prostate, 34.9%. The growth in the assay with SK-MEL-5 melanoma is 58.7%; in the assay with UACC-62 melanoma, -31.9% (active); with LOX IMVI melanoma, 4.23% (active); in the assay with SK-MEL-28 melanoma, -77.5% (active); in the assay on SK-MEL-2 melanoma, -23.5% (active); in the assay on EKVX NSCLC it was 73.5%. The growth with SN12C renal is 75.6%; with UO-31 renal, 62.9%; with TK-10 renal, 91.4%; in the assay on ACHN renal, 59.1%; with CAKI-1 renal, 83.2%; in the assay with A498 renal, 134%. Besides, the growth in the assay on CCRF-CEM leukemia was -3.64% (active); with MOLT-4 leukemia, -12.5% (active).
Regarding `N#Cc1c(-c2ccc(Cl)cc2)nc(SCC(=O)NC2=NN=C(c3ccccc3)CS2)[nH]c1=O`, the growth in the assay on HCT-15 colon was 72.4%; in the assay on HT29 colon, 104%; in the assay with SNB-75 CNS it was 80.5%; in the assay on SNB-19 CNS it was 85.8%; in the assay on U251 CNS, 77.3%; with PC-3 prostate, 78.6%. Further, the growth in the assay on SK-MEL-5 melanoma was 84.2%; with UACC-62 melanoma it was 75.1%; in the assay with LOX IMVI melanoma it was 69.5%; in the assay with SK-MEL-28 melanoma, 76.3%; in the assay with SK-MEL-2 melanoma, 82.9%; with EKVX NSCLC, 86.2%. The growth in the assay on SN12C renal was 97.4%; in the assay on UO-31 renal, 71.2%; in the assay with TK-10 renal, 119%; in the assay with ACHN renal, 88.9%; in the assay with CAKI-1 renal it was 77%; with A498 renal, 97.6%. The growth is 63.8% in the assay with CCRF-CEM leukemia and 90.4% in the assay with MOLT-4 leukemia.
Take `CCN1CCN(Cc2cn(CC(=O)Nc3ccc4c(ccn4Cc4ccccc4)c3)nn2)CC1`: the growth with HCT-15 colon is 109%; with HT29 colon it was 102%; with SNB-75 CNS, 86.8%; in the assay with SNB-19 CNS, 98.4%; in the assay with U251 CNS, 96.6%; in the assay on PC-3 prostate it was 96.4%. Moreover, the growth was 99.9% with SK-MEL-5 melanoma; 95% in the assay on UACC-62 melanoma; 103% in the assay with LOX IMVI melanoma; 105% in the assay on SK-MEL-28 melanoma; 106% in the assay on SK-MEL-2 melanoma; 106% with EKVX NSCLC. The growth with SN12C renal is 104%; with UO-31 renal it was 81.3%; with TK-10 renal it was 99.2%; in the assay with ACHN renal, 102%; with CAKI-1 renal, 86.7%; in the assay on A498 renal it was 108%. The results for the growth in the assay on CCRF-CEM leukemia and with MOLT-4 leukemia were 7.79% (active) and 101%, respectively.
Regarding `Cc1cnc(C(=O)NNc2nc3sc4c(c3c(=O)n2C)C(C)CCC4)cn1` (stereo not given), the growth is 15.9% in the assay with HCT-15 colon; -2.88% (active) in the assay with HT29 colon; 1.63% (active) in the assay on SNB-75 CNS; -14.8% (active) with SNB-19 CNS; -33.3% (active) in the assay on U251 CNS; 8.78% (active) in the assay with PC-3 prostate. Moreover, the growth in the assay on SK-MEL-5 melanoma is -53.8% (active); with UACC-62 melanoma it was -20.8% (active); with LOX IMVI melanoma it was -17.5% (active); with SK-MEL-28 melanoma, 8.43% (active); in the assay with SK-MEL-2 melanoma, -6.07% (active); with EKVX NSCLC it was 6.08% (active). Further, the growth was 9.01% (active) with SN12C renal; -0.356% (active) in the assay on UO-31 renal; 27.2% in the assay on TK-10 renal; 9.47% (active) in the assay with ACHN renal; 2.74% (active) in the assay with CAKI-1 renal; 21.1% with A498 renal. The growth was 2.41% (active) in the assay with CCRF-CEM leukemia and 3.79% (active) with MOLT-4 leukemia.
Turning to `C#Cc1cccc(Nc2ncnc3ccc(-c4cnc(N)nc4)cc23)c1`, the growth in the assay with HCT-15 colon was 23.1%; with HT29 colon, 48%; with SNB-75 CNS it was 6.34% (active); with SNB-19 CNS, 47.2%; in the assay with U251 CNS, 54.7%; in the assay with PC-3 prostate, 27.1%. Moreover, the growth in the assay on SK-MEL-5 melanoma is 32.7%; in the assay with UACC-62 melanoma, 24.8%; in the assay on LOX IMVI melanoma, 22.2%; in the assay on SK-MEL-28 melanoma it was 38.1%; in the assay with SK-MEL-2 melanoma it was 19.8%; in the assay on EKVX NSCLC, 2.36% (active). The growth was 7.3% (active) in the assay with SN12C renal; -5.12% (active) in the assay on UO-31 renal; -9.72% (active) with TK-10 renal; 3.99% (active) with ACHN renal; 2.19% (active) in the assay with CAKI-1 renal; -44.6% (active) in the assay on A498 renal. Moreover, the growth was 35.7% in the assay with CCRF-CEM leukemia and 19.6% in the assay on MOLT-4 leukemia.
Regarding `c1cnc2[nH]cc(-c3csc(-c4cn(CCCN5CCOCC5)c5ccccc45)n3)c2c1`, the growth in the assay on HCT-15 colon was 14%; with HT29 colon, 7.69% (active); with SNB-75 CNS it was 20.1%; in the assay with SNB-19 CNS, 56.8%; in the assay with U251 CNS, 32.9%; in the assay with PC-3 prostate, 19.6%. The growth in the assay with SK-MEL-5 melanoma is 38%; in the assay on UACC-62 melanoma, 65.5%; with LOX IMVI melanoma it was 30.6%; in the assay on SK-MEL-28 melanoma it was 65.3%; in the assay on SK-MEL-2 melanoma it was 82.6%; in the assay with EKVX NSCLC, 47.9%. Besides, the growth in the assay with SN12C renal was 64.5%; with UO-31 renal, 23%; in the assay on TK-10 renal it was 69.6%; in the assay with ACHN renal it was 32.8%; in the assay with CAKI-1 renal, 47.5%; in the assay on A498 renal, 53.9%. Also, the growth in the assay with CCRF-CEM leukemia was 17.4%; with MOLT-4 leukemia, 16.6%.
As for `CCN(c1ccc(Cl)cc1)c1nc(-c2ccc([N+](=O)[O-])cc2)cs1`, the growth in the assay on HCT-15 colon is 98.1%; in the assay on HT29 colon, 91%; in the assay with SNB-75 CNS, 96.8%; with SNB-19 CNS it was 95.4%; in the assay with U251 CNS, 102%; in the assay with PC-3 prostate it was 92.6%. In addition, the growth was 99.7% with SK-MEL-5 melanoma; 79.8% in the assay on UACC-62 melanoma; 93% in the assay with LOX IMVI melanoma; 105% in the assay on SK-MEL-28 melanoma; 101% with SK-MEL-2 melanoma; 79.5% in the assay on EKVX NSCLC. Further, the growth was 98.5% in the assay with SN12C renal; 71.9% with UO-31 renal; 115% with TK-10 renal; 95.9% in the assay on ACHN renal; 79.6% in the assay on CAKI-1 renal; 63.8% with A498 renal. The growth in the assay with CCRF-CEM leukemia was 101%; with MOLT-4 leukemia, 96.9%.
Turning to `CCNc1nc(-c2ccc(Cl)c(OC)c2)c(-c2ccnc(NCCCNS(=O)(=O)c3ccc(Cl)cc3)n2)s1`, the growth in the assay with HCT-15 colon is 61.6%; in the assay with HT29 colon it was 19.1%; in the assay with SNB-75 CNS, 77.6%; in the assay with SNB-19 CNS, 81.8%; in the assay on U251 CNS, 51.9%; in the assay with PC-3 prostate it was 29.4%. In addition, the growth in the assay with SK-MEL-5 melanoma is 48.2%; with UACC-62 melanoma it was 29.7%; in the assay on LOX IMVI melanoma, 56.3%; in the assay on SK-MEL-28 melanoma, 38.9%; in the assay with SK-MEL-2 melanoma it was -27.1% (active); with EKVX NSCLC it was 75.4%. Also, the growth with SN12C renal was 66.5%; in the assay on UO-31 renal, 64.9%; in the assay on TK-10 renal, 43.7%; in the assay with ACHN renal, 74.1%; in the assay with CAKI-1 renal it was 59%; with A498 renal, 66.8%. In addition, the growth is 31.6% with CCRF-CEM leukemia and 22.2% with MOLT-4 leukemia.

The values above are taken from PubChem BioAssay (NCI).
